# D2 antag – HTS Assay for Allosteric Antagonists of the Human D2 Dopamine Receptor: Primary Screen for Antagonists; HEK293 TREx D2 cells, calcium flux, dopamine EC80; inhibition, % at 10 µM; hit rate 2% among 340,000; AID 485344, 2010; in the data active means inhibition above about 30%; inactive means below that, where a call was filed; further: 0% is about no effect
# Target sequence (P14416 whole entry, looked up): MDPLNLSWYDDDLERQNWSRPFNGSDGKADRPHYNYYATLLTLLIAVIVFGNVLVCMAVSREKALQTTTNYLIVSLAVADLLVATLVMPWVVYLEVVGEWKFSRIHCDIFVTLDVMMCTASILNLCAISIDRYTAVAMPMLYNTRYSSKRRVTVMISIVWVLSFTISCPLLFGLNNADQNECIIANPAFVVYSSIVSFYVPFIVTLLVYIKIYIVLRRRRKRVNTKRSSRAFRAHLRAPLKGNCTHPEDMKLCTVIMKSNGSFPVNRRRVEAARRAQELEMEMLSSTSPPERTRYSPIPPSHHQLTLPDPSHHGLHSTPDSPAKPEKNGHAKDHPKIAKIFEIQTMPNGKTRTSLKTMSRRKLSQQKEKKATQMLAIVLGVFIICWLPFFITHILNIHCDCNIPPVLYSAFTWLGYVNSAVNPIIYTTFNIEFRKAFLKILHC
#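 Antagonism is scored as inhibition of an EC80 dopamine-evoked calcium signal in a force-coupled, tetracycline-inducible HEK293 T-REx D2 line, with compound present 180 s before agonist.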
# D2 ag-1 – HTS Assay for Allosteric Agonists of the Human D2 Dopamine Receptor: Primary Screen for Agonists | D(2) dopamine receptor (Homo sapiens), P14416 | HEK293 T-REx D2 cells, calcium flux agonist mode | activation, % at 2 µM | hit rate 0.53% among 340,000;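 active means activation over 3 SD above normal in the single-dose calcium agonist read, cut at about 30% in these data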; further: 0% is about no effect
#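 Agonism is scored from calcium flux in a force-coupled, inducible HEK293 cell line expressing D2, read kinetically for 180 s after compound addition against dopamine controls.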
# D2 PAM-1 – HTS Assay for Positive Allosteric Modulators of the Human D2 Dopamine Receptor: Primary Screen for Potentiators | HEK293 T-REx D2, calcium flux, EC20 dopamine potentiation | potentiation, % at 10 µM | hit rate 0.34% among 340,000;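 active means potentiation over 3 SD above the plate norm, cut at about 30% in these data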; further: 0% is about no effect
#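 Tetracycline-induced Hek293 Trex D2 cells, force-coupled to calcium, loaded with no-wash calcium dye. Compound added with 180 s kinetic read for agonism, then EC20 dopamine and a further 180 s read for potentiation.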
# LDHA block – qHTS assay for inhibitors of human lactate dehydrogenase; L-lactate dehydrogenase A chain (Homo sapiens), P00338; purified LDHA, NADH/diaphorase-resazurin fluorescence; hits give low values; activity change, % (values are at about 110 or 230 µM); hit rate 0.15% among 480,000; in the data active means activity change below about -30%;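 further: plate controls were DMSO wells for no effect and wells without enzyme for full effect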
#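 Remaining NADH was detected by diaphorase (0.133 mg/mL) converting 37 µM resazurin to fluorescent resorufin, read at 0 and 20 minutes. The preceding 5-minute room-temperature reaction used 2 nM LDHA, 0.2 mM sodium pyruvate and 0.06 mM NADH at pH 7.4.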
# D2 ag-2 – Beta-Arrestin HTS for Positive Allosteric Modulators of the Human D2 Dopamine Receptor: Agonists. D(2) dopamine receptor (Homo sapiens), P14416. DiscoveRx PathHunter D2 beta-arrestin, luminescence, 90 min; 100% = 57 uM dopamine signal. activation, % (test concentration not listed). hit rate 0.084% among 360,000. AID 624465, 2012; in the data active means activation above about 40%
#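 DiscoveRx PathHunter D2 beta-arrestin cells (2,100/well) attached overnight, then compound-stimulated 90 min at 37 C in HBSS/10 mM HEPES/0.1% Tween-20 buffer; beta-galactosidase complementation read by luminescence after 1 h at ambient temperature. Dopamine 57 uM final (EC100) as control.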
# D2 PAM-2 – Beta-Arrestin HTS for Positive Allosteric Modulators of the Human D2 Dopamine Receptor: Potentiators | DiscoveRx D2 beta-arrestin cells, luminescence, 90 min; 100% = 57 uM dopamine signal | potentiation, % (concentration not given with the values) | hit rate 0.23% among 360,000 | AID 624464, 2012; in the data active means potentiation above about 50%
#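 D2 cells co-treated with compound plus 50 nM dopamine (EC20) for 90 min at 37 deg C to detect potentiation. Beta-arrestin recruitment was read as enzyme-fragment luminescence after 1 h at ambient temperature. Full response was set by 57 uM dopamine.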
# An asterisk follows results filed as active; nt = no result shown. An excerpt weighted towards active compounds, which were near 2.1% of everything screened.
SMILES,D2 antag,D2 ag-1,D2 PAM-1,LDHA block,D2 ag-2,D2 PAM-2
NC1=C(Cl)C(=O)c2ccc(S(N)(=O)=O)cc2C1=O,nt,nt,nt,14,6,58*
CCOCCCNC(=O)c1cc(-c2cccs2)nc2ccccc12,nt,nt,nt,3,nt,nt
CCC(=O)Nc1ccc(NC(=O)c2ccccc2)nc1,32*,0,1,1,-1,-2
COc1ccc(/C=C2\SC(=S)N(CCCCCC(=O)Nc3cc(C)on3)C2=O)cc1OC,12,1,8,-4,-1,5
O=C(Nc1ccccc1F)N1CCN(c2ccc(Cl)cc2)CC1,nt,nt,nt,8,nt,nt
CCNC(=S)N/N=C/c1ccccc1F,nt,nt,nt,-2,nt,nt
Fc1ccc(-c2cc3nc(-c4ccccc4)cc(N4CCN(CCN5CCOCC5)CC4)n3n2)cc1,-12,1,-24,-3,2,-12
CCN(CC)C(=O)C1=C(C)NC(=S)NC1c1cccs1 (stereo not given),31*,0,-7,1,-8,-6
Cn1ncc(Br)c1C(=O)N1CCc2ccccc21,0,-6,6,-7,-1,0
CC(C)c1ccccc1NC(=O)/C=C/c1c(F)cccc1Cl,nt,nt,nt,0,nt,nt
COc1ccc(S(=O)(=O)Nc2ccc3c(c2)N(C(C)=O)CCC3)cc1OC,34*,0,17,0,3,-2
O=C(NC1CC2CCC(C1)N2Cc1ccccc1)c1ccccc1Cl (stereo not given),75*,2,-21,-11,-1,-3
CN1C[C@@H]2C[C@@H](C3=Cc4cc(Cl)ccc4OC3)N3CCC[C@@]23C1=O,1,0,2,1,1,-5
CC(C)C(C(=O)Nc1ncn[nH]1)N1C(=O)c2ccccc2C1=O (stereo not given),3,0,31*,-3,-2,2
O=C(c1ccc(Oc2ccccc2)cc1)c1nc2c(n1O)CCCC2,31*,0,4,1,5,1
O=C(CCC(=O)Nc1ccccc1)N/N=C/C=C/c1ccccc1,30*,0,-10,1,1,-2
O=C(NCc1ccccc1CN1CCCC1)c1cccc(S(=O)(=O)N2CCOCC2)c1,49*,0,-14,-9,-3,-35
Cn1cccc1CNCc1ccccc1Cl,2,50*,-18,-10,-4,-10
Cc1ccc(-c2nc(S(=O)(=O)c3ccc(F)cc3)c(SCC(=O)NCC3CCCO3)o2)cc1 (stereo not given),-7,1,36*,0,0,-3
O=C1/C(=C\c2cc(Cl)c(O)c(Cl)c2)SC(=S)N1Cc1ccccc1,69*,-2,2,-11,1,-7
CCN(c1ccccc1C(=O)O)S(=O)(=O)c1cccc2nsnc12,31*,-1,14,9,-1,1
CSc1nc2ccc(NC(=O)c3ccc(F)c(F)c3)cc2s1,-11,2,-5,-2,-2,-5
CCC(CC)CN(CC(=O)NC(N)=O)CC(=O)OC,nt,nt,nt,8,nt,nt
CCOC(=O)CSc1nc2ccccc2c(=O)n1-c1ccccc1OC,nt,nt,nt,8,nt,nt
OC(COc1ccccc1)CN1CCCCCC1 (stereo not given),-1,0,10,-4,1,-13
SMILES,D2 antag,D2 ag-1,D2 PAM-1,LDHA block,D2 ag-2,D2 PAM-2
O=C(/C=C/c1cccc(C(F)(F)F)c1)c1cc(Cl)ccc1Cl,nt,nt,nt,6,nt,nt
C[C@@H]1CN([C@@H](C)CO)C(=O)c2cc(Br)cnc2O[C@@H]1CN(C)C(=O)CN(C)C,nt,nt,nt,1,-9,-1
COCCCNC(=O)c1cc(-c2cccs2)nc2ccccc12,nt,nt,nt,3,nt,nt
CN1CCN(CCCc2ccccc2)CC1,nt,nt,nt,4,nt,nt
O=C(Nc1nnc(-c2cccs2)o1)c1cccc(Oc2ccccc2)c1,2,3,-10,-33*,-6,-9
Cc1cc(/C=C(/CCCC(=O)O)c2nc3ccccc3s2)cc(C)c1O,nt,nt,nt,0,nt,nt
CC(=O)c1cccc(NS(=O)(=O)c2ccc(N/C=C\C(=O)c3ccc(C)cc3)cc2)c1,-2,0,3,-2,4,64*
CC(=O)c1sc2nsc(SCCN3CCOCC3)c2c1N,6,0,-3,-8,-3,-3
Cc1ccc2c(=O)c(C(=O)c3ccc(F)cc3)cn(CC(=O)NCc3ccco3)c2n1,33*,0,-2,-4,5,15
Cc1ccccc1CN1CCN(Cc2ccccc2C(F)(F)F)CC1,4,1,-14,-39*,-1,-26
Cc1ccc(C(=O)/C=C/Nc2ccc(N(C)C)cc2)cc1C,nt,nt,nt,24,nt,nt
CC1CCCCN1S(=O)(=O)c1ccc(C(=O)Nc2sccc2C(N)=O)cc1 (stereo not given),31*,0,-16,-16,4,-2
COC(=O)C1C(O)CCC2CN3CCc4c([nH]c5ccccc45)C3CC21 (stereo not given),50*,-2,-23,6,3,-8
O=C(Cc1ccccc1[N+](=O)[O-])NC1CCN(Cc2ccccc2)CC1,48*,1,-29,-2,-2,-5
COc1ccc(OC)c(NC(=O)C2CCCN2C(=O)C23CC4CC(CC(C4)C2)C3)c1 (stereo not given),nt,nt,nt,-2,nt,nt
O=C(CCCCCn1c(=S)[nH]c2ccc(N3CCOCC3)cc2c1=O)NCc1ccccc1,17,-1,-1,-2,-8,0
S=C(NCCc1ccc(Cl)cc1Cl)NC1CCCCC1,nt,nt,nt,3,nt,nt
CC(NCC(=O)Nc1cc(S(=O)(=O)N2CCOCC2)ccc1N1CCOCC1)c1ccco1 (stereo not given),64*,1,8,-7,5,-2
CCN1CCN(CCOc2ccc3cc(-c4ccccc4)c(=O)oc3c2)CC1,nt,nt,nt,-5,nt,nt
c1ccc2c(CC3=NCCN3)cccc2c1,-5,14,22,-3,-4,-20
COc1ccc(CCNC(=O)CCNC(=O)c2ccc(Br)cc2)cc1OC,-8,35*,-9,-7,0,-2

# High-throughput results: PubChem BioAssay, National Center for Advancing Translational Sciences (NCATS)
